About 8,800 targets were measured; listed, in parts, are those with a hit and a random draw of the rest. About 0.5% of all pairs of compound and target were hits.
The targets below were run with CS(=O)(=O)CCNCc1ccc(-c2ccc3ncnc(Nc4ccc(OCc5cccc(F)c5)c(Cl)c4)c3c2)o1 [lapatinib] (assay: log2 fold change, soluble protein after heating vs DMSO (PISA); higher = thermal stabilisation; K562 lysate, 10 uM; active = over 0.2 and 3.5 SD of the protein, either way, in both replicates (recomputed)).
Outline: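 Thermal stability, expressed as log-two fold change relative to solvent controls, is given from duplicates. Crude K562 extract in PBS pH 7.4 with 1 mM MgCl2, at 1 mg/mL protein, was treated with 10 μM compound for 30 min and heated in aliquots for 3 min across 48°C-58°C. After pooling, adjustment to 0.5% NP-40 at 4°C and centrifugation at 21,000xg for 90 min, supernatant protein was measured by TMTpro 16plex LC-MS/MS with channel sums equalised.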

Sequence of UniProt O75592 (O75592 whole entry, looked up): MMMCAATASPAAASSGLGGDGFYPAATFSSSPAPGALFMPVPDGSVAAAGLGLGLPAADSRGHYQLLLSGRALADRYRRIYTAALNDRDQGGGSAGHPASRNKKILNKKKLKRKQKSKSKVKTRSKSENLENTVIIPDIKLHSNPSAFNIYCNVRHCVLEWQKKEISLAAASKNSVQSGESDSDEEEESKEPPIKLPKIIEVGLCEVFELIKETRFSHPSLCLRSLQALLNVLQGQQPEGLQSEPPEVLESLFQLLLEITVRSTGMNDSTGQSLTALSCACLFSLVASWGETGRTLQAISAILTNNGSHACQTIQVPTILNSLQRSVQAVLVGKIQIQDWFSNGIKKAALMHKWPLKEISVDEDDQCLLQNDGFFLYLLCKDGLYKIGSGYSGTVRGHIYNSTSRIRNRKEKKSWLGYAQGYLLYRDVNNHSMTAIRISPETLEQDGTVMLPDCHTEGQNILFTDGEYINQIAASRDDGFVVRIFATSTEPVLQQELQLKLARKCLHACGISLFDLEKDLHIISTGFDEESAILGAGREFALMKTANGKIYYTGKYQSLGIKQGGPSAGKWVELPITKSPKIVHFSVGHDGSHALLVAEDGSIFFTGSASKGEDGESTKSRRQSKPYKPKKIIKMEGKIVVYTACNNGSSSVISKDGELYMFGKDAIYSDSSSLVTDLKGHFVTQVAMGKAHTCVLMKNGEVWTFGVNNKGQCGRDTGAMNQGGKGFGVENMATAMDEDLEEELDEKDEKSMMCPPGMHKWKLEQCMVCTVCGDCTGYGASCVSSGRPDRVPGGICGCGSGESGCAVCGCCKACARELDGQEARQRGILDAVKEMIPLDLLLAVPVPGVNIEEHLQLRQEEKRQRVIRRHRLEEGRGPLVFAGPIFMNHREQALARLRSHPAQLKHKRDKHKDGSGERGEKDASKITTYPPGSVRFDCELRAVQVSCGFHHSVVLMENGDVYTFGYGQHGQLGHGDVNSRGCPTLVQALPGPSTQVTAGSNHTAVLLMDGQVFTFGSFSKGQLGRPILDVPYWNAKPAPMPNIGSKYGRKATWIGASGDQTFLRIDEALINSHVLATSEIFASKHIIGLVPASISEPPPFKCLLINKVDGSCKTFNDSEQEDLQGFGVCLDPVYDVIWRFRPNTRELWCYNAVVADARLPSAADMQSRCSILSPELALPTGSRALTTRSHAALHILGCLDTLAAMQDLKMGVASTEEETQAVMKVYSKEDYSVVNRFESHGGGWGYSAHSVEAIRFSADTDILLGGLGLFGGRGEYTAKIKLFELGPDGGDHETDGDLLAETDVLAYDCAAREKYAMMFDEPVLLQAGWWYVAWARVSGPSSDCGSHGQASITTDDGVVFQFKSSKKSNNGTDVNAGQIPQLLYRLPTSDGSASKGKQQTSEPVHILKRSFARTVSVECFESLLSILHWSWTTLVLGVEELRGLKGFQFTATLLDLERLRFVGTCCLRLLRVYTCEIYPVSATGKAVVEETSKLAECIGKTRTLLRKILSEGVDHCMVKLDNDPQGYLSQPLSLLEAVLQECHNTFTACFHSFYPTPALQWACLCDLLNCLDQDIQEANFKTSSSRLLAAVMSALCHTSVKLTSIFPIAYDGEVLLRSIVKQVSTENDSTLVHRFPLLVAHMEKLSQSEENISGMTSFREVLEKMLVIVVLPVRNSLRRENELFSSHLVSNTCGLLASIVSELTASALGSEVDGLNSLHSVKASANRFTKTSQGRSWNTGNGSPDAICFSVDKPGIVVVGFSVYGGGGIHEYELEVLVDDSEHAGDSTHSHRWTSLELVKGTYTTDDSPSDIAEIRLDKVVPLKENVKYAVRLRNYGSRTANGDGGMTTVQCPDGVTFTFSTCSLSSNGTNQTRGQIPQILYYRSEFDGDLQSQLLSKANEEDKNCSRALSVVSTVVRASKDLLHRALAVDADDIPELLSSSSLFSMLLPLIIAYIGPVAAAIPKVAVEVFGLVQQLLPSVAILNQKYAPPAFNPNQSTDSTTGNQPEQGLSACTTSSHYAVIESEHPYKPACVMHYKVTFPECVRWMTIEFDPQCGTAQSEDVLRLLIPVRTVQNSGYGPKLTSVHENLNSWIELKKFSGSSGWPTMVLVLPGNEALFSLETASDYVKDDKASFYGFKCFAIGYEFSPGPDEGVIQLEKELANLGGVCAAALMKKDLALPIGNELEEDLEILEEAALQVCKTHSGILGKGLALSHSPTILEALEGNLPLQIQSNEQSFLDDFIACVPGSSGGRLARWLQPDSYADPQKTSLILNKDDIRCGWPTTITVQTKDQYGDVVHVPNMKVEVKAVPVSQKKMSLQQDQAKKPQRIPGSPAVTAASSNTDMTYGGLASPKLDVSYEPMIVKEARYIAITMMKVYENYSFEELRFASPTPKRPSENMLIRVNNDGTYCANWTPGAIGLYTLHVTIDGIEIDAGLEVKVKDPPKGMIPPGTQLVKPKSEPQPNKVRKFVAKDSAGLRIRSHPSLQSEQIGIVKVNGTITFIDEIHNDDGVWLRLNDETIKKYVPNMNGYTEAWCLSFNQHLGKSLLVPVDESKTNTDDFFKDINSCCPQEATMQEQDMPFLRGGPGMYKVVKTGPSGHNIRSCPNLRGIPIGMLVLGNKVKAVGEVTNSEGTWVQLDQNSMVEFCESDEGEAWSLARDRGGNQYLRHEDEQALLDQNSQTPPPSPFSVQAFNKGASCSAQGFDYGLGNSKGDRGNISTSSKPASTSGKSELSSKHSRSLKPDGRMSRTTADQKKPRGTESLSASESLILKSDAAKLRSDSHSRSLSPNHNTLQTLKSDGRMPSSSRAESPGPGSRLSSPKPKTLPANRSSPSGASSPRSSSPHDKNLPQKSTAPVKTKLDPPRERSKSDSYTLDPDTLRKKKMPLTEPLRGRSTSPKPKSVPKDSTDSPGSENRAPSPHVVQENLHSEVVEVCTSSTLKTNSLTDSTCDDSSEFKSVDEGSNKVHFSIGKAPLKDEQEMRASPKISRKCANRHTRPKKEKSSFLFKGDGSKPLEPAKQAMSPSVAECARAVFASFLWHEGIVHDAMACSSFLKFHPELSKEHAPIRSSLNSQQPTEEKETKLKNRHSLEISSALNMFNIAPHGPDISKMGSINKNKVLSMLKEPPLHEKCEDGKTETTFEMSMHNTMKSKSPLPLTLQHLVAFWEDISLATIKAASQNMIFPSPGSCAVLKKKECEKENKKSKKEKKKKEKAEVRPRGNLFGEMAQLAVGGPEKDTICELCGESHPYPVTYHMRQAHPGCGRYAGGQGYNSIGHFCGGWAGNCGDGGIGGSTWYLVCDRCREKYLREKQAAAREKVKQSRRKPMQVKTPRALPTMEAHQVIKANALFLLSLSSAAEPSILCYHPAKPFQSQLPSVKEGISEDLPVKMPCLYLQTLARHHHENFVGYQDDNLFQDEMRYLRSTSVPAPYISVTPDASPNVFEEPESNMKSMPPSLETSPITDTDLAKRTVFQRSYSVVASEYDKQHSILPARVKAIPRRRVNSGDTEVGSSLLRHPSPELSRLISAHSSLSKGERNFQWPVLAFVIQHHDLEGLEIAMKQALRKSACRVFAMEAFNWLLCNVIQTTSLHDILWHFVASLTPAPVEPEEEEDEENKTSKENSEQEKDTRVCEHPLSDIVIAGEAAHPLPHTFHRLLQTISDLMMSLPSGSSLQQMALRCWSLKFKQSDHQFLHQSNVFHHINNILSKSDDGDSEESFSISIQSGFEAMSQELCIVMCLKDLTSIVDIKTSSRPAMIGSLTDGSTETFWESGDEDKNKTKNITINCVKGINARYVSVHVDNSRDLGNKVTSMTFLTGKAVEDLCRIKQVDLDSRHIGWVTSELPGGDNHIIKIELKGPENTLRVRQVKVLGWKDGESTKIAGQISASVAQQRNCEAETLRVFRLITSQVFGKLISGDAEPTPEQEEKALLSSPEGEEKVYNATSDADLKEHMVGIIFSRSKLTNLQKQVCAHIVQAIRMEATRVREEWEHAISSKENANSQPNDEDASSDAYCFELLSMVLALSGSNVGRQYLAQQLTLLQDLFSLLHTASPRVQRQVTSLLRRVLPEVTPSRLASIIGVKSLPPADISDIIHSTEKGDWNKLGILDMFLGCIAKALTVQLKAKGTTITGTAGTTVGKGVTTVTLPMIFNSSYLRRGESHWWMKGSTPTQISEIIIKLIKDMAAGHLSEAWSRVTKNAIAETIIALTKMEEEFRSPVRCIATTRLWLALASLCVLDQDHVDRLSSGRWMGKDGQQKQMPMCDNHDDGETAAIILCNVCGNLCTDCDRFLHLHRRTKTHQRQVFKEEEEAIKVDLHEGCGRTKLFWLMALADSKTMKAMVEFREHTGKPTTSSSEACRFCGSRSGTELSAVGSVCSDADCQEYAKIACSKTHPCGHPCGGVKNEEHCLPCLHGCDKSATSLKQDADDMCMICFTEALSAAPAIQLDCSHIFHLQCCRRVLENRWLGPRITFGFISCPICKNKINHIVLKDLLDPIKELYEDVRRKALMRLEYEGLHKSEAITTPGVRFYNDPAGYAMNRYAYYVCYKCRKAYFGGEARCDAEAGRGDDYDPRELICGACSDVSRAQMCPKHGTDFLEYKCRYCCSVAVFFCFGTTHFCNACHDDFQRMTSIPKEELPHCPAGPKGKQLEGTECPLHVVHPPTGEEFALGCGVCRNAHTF
Sequence of UniProt Q6N063 (Q6N063 whole entry, looked up): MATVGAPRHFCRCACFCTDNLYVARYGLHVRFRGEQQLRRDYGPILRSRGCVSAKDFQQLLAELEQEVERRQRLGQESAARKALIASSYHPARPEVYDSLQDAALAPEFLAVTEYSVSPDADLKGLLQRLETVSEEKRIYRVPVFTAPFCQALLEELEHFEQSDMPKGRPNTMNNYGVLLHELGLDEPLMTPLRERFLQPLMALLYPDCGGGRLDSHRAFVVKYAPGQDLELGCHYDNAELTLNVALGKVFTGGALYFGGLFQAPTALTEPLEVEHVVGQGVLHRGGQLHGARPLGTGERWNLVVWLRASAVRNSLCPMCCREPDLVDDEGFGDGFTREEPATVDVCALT

log2 fold change, inactive:
OGFOD2 (UniProt Q6N063) 0.034
MTA2 (UniProt O94776) -0.003
NDC1 (UniProt Q9BTX1) -0.087
OLA1 (UniProt Q9NTK5) -0.009
OCRL (UniProt Q01968) 0.008
NCAPG2 (UniProt Q86XI2) -0.062
NUP133 (UniProt Q8WUM0) -0.007
NCKAP1L (UniProt P55160) 0
MRPL53 (UniProt Q96EL3) 0.022
MRPS12 (UniProt O15235) 0.006
NDUFS1 isoform 2 (UniProt P28331) 0.023
NCOR2 (UniProt C9J0Q5) 0.063
NUP205 (UniProt Q92621) -0.03
MTOR (UniProt P42345) -0.008
NF1 (UniProt P21359) -0.034
ORC5 (UniProt O43913) -0.014
OSBP2 (UniProt Q969R2) 0.003
PANK2 (UniProt Q9BZ23) 0.079
MYCBP2 (UniProt O75592) -0.042
NPTN (UniProt Q9Y639) -0.057
NNT (UniProt Q13423) -0.047
OAT (UniProt P04181) -0.02
MTHFD1, A0A384N5Y3 -0.008
NIPBL (UniProt Q6KC79) -0.03
NBEAL2 (UniProt Q6ZNJ1) -0.065
N4BP2 (UniProt Q86UW6) 0.003
NFKBIE (UniProt O00221) 0.03
MTA3 (UniProt Q9BTC8) 0.006
NFATC4 isoform 2 (UniProt Q14934) 0.039
NAA35 (UniProt Q5VZE5) 0.009
OPA1 isoform 2 (UniProt O60313) -0.017
NAA30 (UniProt Q147X3) -0.021
MYO1C (UniProt O00159) -0.078
NUF2 (UniProt Q9BZD4) -0.002
NCAPH (UniProt Q15003) -0.012
